# Assay results taken from paper PMC7862700, “An all-to-all approach to the identification of sequence-specific readers for epigenetic DNA modifications on cytosine”.
# How the values were obtained:
# Experiment in all cases: DAPPL (digital affinity profiling via proximity ligation, sequencing); 10 mM Tris-HCl pH 7.5, 50 mM NaCl, 1 mM DTT, 4% glycerol, room temperature, 30 min; GST-TFs on glutathione beads, 16-mer random dsDNA library, 0.1% formaldehyde crosslink after washing; high values mean tight binding
# Settings in all cases: protein: recombinant; tags: N-terminal GST; dsDNA, one strand shown
# FLI1 = molecular target: T1, FLI1 (Homo sapiens, UniProt Q01543 1-452)
# T1 sequence: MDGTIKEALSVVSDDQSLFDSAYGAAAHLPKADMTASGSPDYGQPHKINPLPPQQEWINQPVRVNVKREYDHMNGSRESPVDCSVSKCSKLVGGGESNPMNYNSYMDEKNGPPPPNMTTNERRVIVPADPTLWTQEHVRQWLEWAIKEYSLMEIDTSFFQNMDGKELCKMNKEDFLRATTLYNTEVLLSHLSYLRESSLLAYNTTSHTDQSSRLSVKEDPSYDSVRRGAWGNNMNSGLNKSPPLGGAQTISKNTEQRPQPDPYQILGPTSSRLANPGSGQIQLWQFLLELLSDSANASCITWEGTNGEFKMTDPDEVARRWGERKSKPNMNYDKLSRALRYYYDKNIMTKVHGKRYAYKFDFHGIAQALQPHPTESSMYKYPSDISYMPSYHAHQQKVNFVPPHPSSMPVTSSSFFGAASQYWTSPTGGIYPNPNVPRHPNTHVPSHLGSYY
# Summary of the method: (§1)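 Binding signal is given per hexamer as its read frequency for a factor divided by its frequency in the tag-only sample. GST-fused human transcription factors were expressed in yeast, captured on glutathione beads, barcoded with DNA and pooled with that sample, then incubated with 200 nmole of a 16-mer random double-stranded DNA library in Tris/NaCl/DTT/glycerol buffer for 30 min at room temperature. The pools were then washed, crosslinked, proximity-ligated, amplified by PCR and sequenced on an Illumina NextSeq500.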
# ELK1 = molecular target: T2, ELK1 (Homo sapiens, UniProt P19419 1-428)
# T2 sequence: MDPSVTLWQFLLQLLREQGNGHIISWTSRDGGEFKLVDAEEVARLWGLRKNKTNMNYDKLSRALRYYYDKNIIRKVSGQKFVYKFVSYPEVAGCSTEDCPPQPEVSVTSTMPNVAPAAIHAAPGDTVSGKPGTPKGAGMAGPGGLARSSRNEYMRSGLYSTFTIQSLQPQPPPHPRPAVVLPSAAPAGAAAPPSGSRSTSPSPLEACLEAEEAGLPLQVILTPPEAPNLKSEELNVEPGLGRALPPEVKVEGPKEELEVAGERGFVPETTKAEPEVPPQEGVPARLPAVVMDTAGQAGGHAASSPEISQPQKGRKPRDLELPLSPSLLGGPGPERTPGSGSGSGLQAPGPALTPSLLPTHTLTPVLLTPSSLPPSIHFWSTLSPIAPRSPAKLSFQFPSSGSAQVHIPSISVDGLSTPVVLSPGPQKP
# Summary of the method: as §1
# GABPA = molecular target: T3, GABPA (Homo sapiens, UniProt Q06546 1-454)
# T3 sequence: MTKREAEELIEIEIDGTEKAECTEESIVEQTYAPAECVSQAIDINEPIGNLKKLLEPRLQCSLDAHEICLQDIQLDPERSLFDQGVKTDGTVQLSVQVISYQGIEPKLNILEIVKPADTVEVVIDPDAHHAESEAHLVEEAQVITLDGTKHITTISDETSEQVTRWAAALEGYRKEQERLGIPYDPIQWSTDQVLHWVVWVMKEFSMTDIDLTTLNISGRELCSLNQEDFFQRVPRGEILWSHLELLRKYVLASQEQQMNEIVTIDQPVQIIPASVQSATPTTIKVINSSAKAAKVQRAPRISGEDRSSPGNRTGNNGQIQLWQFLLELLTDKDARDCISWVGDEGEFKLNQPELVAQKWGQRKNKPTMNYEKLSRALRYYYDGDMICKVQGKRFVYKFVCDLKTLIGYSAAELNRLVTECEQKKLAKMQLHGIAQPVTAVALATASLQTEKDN
# Summary of the method: as §1
# ERG = molecular target: T4, ERG (Homo sapiens, UniProt P11308 1-479)
# T4 sequence: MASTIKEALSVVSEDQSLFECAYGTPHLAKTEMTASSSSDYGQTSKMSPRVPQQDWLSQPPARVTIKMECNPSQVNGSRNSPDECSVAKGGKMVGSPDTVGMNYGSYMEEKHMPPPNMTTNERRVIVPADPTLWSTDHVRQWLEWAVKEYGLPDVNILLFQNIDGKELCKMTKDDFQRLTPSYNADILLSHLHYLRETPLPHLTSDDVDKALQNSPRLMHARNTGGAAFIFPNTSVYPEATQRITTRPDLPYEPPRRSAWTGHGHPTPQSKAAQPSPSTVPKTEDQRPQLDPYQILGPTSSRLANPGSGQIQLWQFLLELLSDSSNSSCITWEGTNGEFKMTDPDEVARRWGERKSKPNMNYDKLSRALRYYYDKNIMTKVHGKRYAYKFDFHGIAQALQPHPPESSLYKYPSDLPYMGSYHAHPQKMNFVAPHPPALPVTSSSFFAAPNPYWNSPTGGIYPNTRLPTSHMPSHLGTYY
# Summary of the method: as §1
# ELF1 = ELF1 (Homo sapiens, UniProt P32519 1-619)
# Chain of ELF1 (P32519 whole entry): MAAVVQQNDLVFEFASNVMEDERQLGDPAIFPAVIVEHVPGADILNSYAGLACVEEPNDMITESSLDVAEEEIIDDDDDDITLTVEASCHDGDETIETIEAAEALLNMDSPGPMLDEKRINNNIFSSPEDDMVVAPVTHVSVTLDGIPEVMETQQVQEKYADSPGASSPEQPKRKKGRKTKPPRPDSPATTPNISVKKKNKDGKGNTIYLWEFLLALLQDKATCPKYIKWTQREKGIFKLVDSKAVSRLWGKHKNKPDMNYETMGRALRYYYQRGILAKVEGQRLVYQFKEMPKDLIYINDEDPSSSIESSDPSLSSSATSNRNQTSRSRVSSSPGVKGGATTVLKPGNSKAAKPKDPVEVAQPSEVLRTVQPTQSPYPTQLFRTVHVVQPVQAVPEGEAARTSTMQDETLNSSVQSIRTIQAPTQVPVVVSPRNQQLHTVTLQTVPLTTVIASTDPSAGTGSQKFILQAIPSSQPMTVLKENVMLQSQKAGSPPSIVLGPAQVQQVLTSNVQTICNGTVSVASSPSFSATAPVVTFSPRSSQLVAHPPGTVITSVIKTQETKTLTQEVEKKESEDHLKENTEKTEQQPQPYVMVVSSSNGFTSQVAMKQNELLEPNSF
# Summary of the method: as §1
# EHF = molecular target: T5, EHF (Homo sapiens, UniProt Q9NZC4 1-300)
# T5 sequence: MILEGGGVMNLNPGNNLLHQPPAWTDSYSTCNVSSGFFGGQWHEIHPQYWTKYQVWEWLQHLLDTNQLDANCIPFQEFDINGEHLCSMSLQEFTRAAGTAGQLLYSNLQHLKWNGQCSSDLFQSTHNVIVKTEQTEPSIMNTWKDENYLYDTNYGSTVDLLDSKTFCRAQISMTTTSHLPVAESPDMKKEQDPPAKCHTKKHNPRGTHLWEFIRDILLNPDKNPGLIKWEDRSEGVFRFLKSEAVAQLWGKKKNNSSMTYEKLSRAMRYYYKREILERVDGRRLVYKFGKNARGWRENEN
# Summary of the method: as §1
# SPIB = SPIB (Homo sapiens, UniProt Q01892 1-262)
# Chain of SPIB (Q01892 whole entry): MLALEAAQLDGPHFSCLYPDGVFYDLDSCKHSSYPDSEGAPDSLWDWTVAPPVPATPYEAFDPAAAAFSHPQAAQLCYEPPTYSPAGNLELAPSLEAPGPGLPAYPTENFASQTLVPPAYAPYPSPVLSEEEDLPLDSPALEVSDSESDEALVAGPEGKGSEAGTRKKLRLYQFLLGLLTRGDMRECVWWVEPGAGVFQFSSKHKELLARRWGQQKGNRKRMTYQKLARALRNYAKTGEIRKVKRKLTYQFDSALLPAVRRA
# Summary of the method: as §1
# ELK3 = molecular target: T6, ELK3 (Homo sapiens, UniProt P41970 1-407)
# T6 sequence: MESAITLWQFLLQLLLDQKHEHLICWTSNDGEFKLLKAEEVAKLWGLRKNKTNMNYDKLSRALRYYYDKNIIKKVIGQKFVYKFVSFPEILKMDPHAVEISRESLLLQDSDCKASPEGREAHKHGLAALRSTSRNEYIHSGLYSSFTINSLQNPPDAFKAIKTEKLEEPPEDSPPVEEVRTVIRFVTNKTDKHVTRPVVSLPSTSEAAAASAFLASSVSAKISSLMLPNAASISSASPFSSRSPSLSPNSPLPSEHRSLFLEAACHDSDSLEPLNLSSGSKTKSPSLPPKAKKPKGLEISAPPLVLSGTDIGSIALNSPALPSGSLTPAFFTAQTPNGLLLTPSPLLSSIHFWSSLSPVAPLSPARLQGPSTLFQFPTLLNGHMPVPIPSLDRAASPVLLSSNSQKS
# Summary of the method: as §1
# FEV = molecular target: T7, FEV (Homo sapiens, UniProt Q99581 1-238)
# T7 sequence: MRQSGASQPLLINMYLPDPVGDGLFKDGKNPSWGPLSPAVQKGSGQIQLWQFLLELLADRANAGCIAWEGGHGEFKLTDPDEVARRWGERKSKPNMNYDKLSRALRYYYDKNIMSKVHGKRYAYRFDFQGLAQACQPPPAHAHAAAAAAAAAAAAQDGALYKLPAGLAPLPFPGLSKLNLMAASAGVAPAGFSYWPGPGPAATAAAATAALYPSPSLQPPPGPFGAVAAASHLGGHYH
# Summary of the method: as §1
# ETV5 = ETV5 (Homo sapiens, UniProt P41161 1-510)
# Chain of ETV5 (P41161 whole entry): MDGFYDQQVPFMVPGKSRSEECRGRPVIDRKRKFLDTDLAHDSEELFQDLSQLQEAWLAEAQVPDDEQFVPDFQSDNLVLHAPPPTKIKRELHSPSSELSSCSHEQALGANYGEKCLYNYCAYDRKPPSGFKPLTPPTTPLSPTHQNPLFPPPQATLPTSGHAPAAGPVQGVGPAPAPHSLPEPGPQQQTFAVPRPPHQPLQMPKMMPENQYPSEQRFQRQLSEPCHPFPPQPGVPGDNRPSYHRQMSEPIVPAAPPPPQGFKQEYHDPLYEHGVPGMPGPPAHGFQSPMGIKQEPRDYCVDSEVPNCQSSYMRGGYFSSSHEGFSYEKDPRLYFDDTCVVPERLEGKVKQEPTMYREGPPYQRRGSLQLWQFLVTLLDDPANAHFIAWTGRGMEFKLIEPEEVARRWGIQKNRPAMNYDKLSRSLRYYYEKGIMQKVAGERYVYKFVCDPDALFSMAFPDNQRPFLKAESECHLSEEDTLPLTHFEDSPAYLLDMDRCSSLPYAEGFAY
# Summary of the method: as §1
# SPIC = molecular target: T8, SPIC (Homo sapiens, UniProt Q8N5J4 1-248)
# T8 sequence: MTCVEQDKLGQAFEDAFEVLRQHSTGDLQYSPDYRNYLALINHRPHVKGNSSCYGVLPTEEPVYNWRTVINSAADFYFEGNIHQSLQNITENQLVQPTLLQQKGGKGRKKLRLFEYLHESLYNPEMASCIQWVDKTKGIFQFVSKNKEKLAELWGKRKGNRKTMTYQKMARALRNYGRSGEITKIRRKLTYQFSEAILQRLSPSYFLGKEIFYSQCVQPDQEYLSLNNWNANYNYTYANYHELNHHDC
# Summary of the method: as §1
# ELF4 = ELF4 (Homo sapiens, UniProt Q99607 1-663)
# Chain of ELF4 (Q99607 whole entry): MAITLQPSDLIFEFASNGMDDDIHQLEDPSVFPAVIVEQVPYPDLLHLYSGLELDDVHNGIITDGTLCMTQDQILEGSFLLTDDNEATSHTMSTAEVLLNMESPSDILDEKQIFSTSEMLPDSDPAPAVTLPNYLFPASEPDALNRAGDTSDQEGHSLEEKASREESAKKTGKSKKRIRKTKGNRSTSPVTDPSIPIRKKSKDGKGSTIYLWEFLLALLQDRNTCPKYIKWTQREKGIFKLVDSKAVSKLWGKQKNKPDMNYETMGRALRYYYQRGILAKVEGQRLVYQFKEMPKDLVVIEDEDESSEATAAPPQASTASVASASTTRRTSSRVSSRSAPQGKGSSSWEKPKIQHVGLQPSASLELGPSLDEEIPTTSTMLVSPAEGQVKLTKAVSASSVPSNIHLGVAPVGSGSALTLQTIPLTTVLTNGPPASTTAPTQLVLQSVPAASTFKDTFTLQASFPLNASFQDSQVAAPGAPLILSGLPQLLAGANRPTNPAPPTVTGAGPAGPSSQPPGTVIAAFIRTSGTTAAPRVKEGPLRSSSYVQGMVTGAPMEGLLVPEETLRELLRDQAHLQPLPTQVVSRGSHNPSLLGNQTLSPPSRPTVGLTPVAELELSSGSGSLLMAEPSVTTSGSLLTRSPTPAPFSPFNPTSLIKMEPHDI
# Summary of the method: as §1
# ETV1 = ETV1 (Homo sapiens, UniProt P50549 1-477)
# Chain of ETV1 (P50549 whole entry): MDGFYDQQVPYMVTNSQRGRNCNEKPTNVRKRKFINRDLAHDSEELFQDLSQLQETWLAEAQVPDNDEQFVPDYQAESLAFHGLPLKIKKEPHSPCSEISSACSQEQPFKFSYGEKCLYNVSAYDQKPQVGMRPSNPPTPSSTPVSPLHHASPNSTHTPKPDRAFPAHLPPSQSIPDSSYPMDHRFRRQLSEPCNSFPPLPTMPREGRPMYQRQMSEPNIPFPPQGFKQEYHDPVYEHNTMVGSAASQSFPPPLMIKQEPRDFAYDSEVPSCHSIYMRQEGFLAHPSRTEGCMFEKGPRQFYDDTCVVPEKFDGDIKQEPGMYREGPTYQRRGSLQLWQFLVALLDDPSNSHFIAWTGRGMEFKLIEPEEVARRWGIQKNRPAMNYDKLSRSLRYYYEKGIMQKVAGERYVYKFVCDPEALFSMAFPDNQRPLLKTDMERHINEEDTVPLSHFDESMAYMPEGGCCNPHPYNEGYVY
# Summary of the method: as §1
# ERF = molecular target: T9, ERF (Homo sapiens, UniProt P50548 1-548)
# T9 sequence: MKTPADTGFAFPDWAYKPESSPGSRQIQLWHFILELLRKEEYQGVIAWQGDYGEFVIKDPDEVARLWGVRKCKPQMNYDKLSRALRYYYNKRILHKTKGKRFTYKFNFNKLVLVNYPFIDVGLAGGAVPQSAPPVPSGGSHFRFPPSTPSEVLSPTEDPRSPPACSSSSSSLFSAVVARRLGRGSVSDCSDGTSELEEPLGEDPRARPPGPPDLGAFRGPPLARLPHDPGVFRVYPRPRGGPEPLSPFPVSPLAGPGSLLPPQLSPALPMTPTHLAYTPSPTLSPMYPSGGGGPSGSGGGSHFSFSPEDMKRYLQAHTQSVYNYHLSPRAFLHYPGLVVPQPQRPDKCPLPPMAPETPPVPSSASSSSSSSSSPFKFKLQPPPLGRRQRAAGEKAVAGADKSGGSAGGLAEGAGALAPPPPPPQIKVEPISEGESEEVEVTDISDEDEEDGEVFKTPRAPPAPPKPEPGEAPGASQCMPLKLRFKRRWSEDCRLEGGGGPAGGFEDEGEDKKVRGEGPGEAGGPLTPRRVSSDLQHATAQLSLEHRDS
# Summary of the method: as §1
# ETV3L = molecular target: T10, ETV3L (Homo sapiens, UniProt Q6ZN32 1-361)
# T10 sequence: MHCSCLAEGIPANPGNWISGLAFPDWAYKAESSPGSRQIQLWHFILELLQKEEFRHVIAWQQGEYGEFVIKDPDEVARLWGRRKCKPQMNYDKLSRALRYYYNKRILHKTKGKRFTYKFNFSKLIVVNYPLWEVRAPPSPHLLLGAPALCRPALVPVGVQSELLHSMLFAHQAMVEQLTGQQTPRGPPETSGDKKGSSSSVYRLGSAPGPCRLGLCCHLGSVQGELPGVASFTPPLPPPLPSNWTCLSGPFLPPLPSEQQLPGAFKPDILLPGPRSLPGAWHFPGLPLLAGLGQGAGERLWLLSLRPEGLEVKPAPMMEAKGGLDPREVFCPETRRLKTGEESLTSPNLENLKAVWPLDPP
# Summary of the method: as §1
# ETS2 = molecular target: T11, ETS2 (Homo sapiens, UniProt P15036 1-469)
# T11 sequence: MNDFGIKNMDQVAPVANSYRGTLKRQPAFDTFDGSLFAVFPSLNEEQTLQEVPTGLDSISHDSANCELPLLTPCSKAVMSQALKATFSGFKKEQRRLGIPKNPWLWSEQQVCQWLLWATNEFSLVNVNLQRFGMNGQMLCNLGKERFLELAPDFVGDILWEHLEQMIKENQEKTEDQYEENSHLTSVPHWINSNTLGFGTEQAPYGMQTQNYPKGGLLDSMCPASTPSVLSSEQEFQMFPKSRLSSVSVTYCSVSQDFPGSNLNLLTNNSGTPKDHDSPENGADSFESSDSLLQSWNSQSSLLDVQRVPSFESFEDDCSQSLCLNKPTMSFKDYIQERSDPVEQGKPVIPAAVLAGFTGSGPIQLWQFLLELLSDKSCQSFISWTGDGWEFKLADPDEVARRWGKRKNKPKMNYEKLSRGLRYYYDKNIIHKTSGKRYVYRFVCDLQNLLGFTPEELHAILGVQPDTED
# Summary of the method: as §1
# ETV3 = molecular target: T12, ETV3 (Homo sapiens, UniProt P41162-2 1-143)
# T12 sequence: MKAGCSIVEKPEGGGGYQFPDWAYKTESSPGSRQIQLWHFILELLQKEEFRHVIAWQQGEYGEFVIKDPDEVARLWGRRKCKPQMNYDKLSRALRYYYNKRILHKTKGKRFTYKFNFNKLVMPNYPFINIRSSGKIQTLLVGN
# Summary of the method: as §1
sequence,measurement,setting,value
CGGCCT,binding signal,FLI1,"1.22 fold enrichment (6-mer frequency, TF over GST control)"
same,binding signal,ELK1,"1.15 fold enrichment (6-mer frequency, TF over GST control)"
same,binding signal,GABPA,"1.16 fold enrichment (6-mer frequency, TF over GST control)"
same,binding signal,ERG,"1.17 fold enrichment (6-mer frequency, TF over GST control)"
same,binding signal,ELF1,"1.1 fold enrichment (6-mer frequency, TF over GST control)"
same,binding signal,EHF,"1.08 fold enrichment (6-mer frequency, TF over GST control)"
same,binding signal,SPIB,"1.02 fold enrichment (6-mer frequency, TF over GST control)"
same,binding signal,ELK3,"1.13 fold enrichment (6-mer frequency, TF over GST control)"
same,binding signal,FEV,"1.17 fold enrichment (6-mer frequency, TF over GST control)"
same,binding signal,ETV5,"1.14 fold enrichment (6-mer frequency, TF over GST control)"
same,binding signal,SPIC,"1.14 fold enrichment (6-mer frequency, TF over GST control)"
same,binding signal,ELF4,"1.12 fold enrichment (6-mer frequency, TF over GST control)"
same,binding signal,ETV1,"1.05 fold enrichment (6-mer frequency, TF over GST control)"
same,binding signal,ERF,"1.06 fold enrichment (6-mer frequency, TF over GST control)"
same,binding signal,ETV3L,"1.07 fold enrichment (6-mer frequency, TF over GST control)"
same,binding signal,ETS2,"1.06 fold enrichment (6-mer frequency, TF over GST control)"
same,binding signal,ETV3,"1.18 fold enrichment (6-mer frequency, TF over GST control)"
